# Shown are actives, neighbours in structure and some others; about 3.7% of the full set was active somewhere.
# TCR activator: activates T cell receptor signaling. primary human leukocytes, anti-CD3, IL-2 HTRF, 48 h. Potency, µM (highest dose often 9.22 µM), for inactives: at the highest dose activation of IL-2 secretion, actives largely listed as activators. AID 504894. 330,000 tested, under 10 active; note: % of control where 0% means no effect
#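 Primary human leukocytes were stimulated with a-CD3 beads plus compounds for 48 hr without co-stimulation; secreted IL-2 was quantified by HTRF using a-IL-2-K (europium cryptate) and a-IL-2-d2, excited at 320nm with acceptor emission read at 665nm.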
# FEN1 inh: inhibitors of human flap endonuclease 1; hit rate 0.35% among 390,000; Recombinant FEN1 flap cleavage, fluorescence, 15 min; Potency, µM (highest dose often 114 µM), for the others: at the highest dose activity change, negative = inhibition, hits mostly inhibitors; note: potency is the fitted concentration of half-maximal effect; % is set by controls: 0 for no effect and ±100 for the full control effect; nearly all actives have a fitted effect of over 65% in size
#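 Concentration–response screening of FEN1 (10 nM): 15 min compound preincubation at room temperature, reaction started with 50 nM substrate and read at 0 and 15 min. Corrected, normalized data were fitted by a four-parameter Hill equation.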
# PI5P4K alpha inh: PI5P4K alpha (human) kinase inhibition; P48426; PI5P4Kalpha enzyme, ADP-Glo luminescence, 60 min; hits give low values; max response, %; hit rate 1.2% among 330,000; AID 652105; active = max response of -50% or lower; inconclusive = between -30% and -50%; inactive = -30% or higher; note: value at the top dose of about 77 µM; % is set by controls: 0 for no effect and ±100 for the full control effect
#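 Quantitative HTS of the MLSMR library against PI5P4Kalpha with substrate. ATP added last at 5 microM final; room temperature, 60 minutes. Remaining ATP depleted, ADP converted and read as luminescence.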
# WRN helicase inh: WRN helicase (human) inhibition; Q14191; WRN helicase unwinding, fluorescent forked duplex, kinetic; Potency, µM (series often up to 114 µM), for inactives: at the top dose activity change, negative = inhibition, actives largely listed as inhibitors; hit rate 0.46% among 360,000; AID 651768; note: potency is the fitted concentration of half-maximal effect; % is set by controls: 0 for no effect and ±100 for the full control effect; nearly all actives have a fitted effect of over 55% in size
#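 Screening of the MLSMR collection measured strand separation of a quenched forked DNA duplex (100 nM) by 20 nM WRN with 2 mM ATP, all final. Compounds were preincubated with enzyme 15 min at room temperature.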
# PLK1 PBD inh: blocks phosphopeptide binding to human PLK1 polo-box domain; Plk1 PBD binding of FITC phosphopeptide, fluorescence polarization; Potency, µM, without a hit: max response, negative = inhibition, usual class: inhibitors; hit rate 2.8% among 360,000; note: potency is the fitted concentration of half-maximal effect; series mostly up to about 57 µM; % is set by controls: 0 for no effect and ±100 for the full control effect; nearly all actives have a fitted effect of over 65% in size
# VDR inhibitor: blocks the human vitamin D receptor | Potency, µM, for the others: max response, negative = inhibition, hits mostly inhibitors | hit rate 0.93% among 400,000 | AID 504847 | VDR-SRC2-3 peptide fluorescence polarization, 2 h | P11473; note: potency is the fitted concentration of half-maximal effect; % is set by controls: 0 for no effect and ±100 for the full control effect
# Target sequence (P11473 whole entry, looked up): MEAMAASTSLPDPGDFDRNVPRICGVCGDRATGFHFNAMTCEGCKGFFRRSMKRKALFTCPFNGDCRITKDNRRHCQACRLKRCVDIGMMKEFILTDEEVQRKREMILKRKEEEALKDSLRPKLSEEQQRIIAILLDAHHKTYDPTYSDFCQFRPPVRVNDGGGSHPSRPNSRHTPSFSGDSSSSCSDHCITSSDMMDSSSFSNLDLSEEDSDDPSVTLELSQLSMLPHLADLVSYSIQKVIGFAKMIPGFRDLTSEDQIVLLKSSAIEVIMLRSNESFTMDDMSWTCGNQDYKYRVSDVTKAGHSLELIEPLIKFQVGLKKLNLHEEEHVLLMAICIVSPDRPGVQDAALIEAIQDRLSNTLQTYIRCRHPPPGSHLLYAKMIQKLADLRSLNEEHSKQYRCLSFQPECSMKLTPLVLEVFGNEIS
#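 VDR–SRC2-3 interaction, FP format. Cmpds 23 nl via pintool, brief spin, 2 h ambient incubation.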
# ADP-Glo counter: interferes with ADP-Glo detection without enzyme present; shares compounds with PI5P4K alpha inh; ADP-Glo detection counter-screen, luciferase luminescence, no enzyme; Potency, µM (doses to about 76.9 µM), without a hit: at the top dose activity change, negative = inhibition, most hits filed as inhibitors; 1,100 tested, under 10 active; AID 743285
# * marks the source's active call; other numbers are inactive results; ? = inconclusive; . = no result given; [ ] = dose if it differs, or a comment. Unless noted, calls come from the whole dose curve; as a rule, active = well fitted curve in the direction sought with a large enough effect; inconclusive = small, poorly fitted or top-dose-only effect, or another doubt; inactive = no such curve, though single readings can be large; an effect the other way counts as inactive or inconclusive.
SMILES,TCR activator,FEN1 inh,PI5P4K alpha inh,WRN helicase inh,PLK1 PBD inh,VDR inhibitor,ADP-Glo counter
Nc1ccc(-c2nc3ccccc3o2)cc1,-3.4%,2.6%,-1.5,3.5%,7.3%,-3.3%,.
Cc1ccc(-c2ccc(CN3C(C)C(=O)N(Cc4cn(Cc5ccco5)nn4)CCS3(=O)=O)cc2)c(C)c1 (stereo unspecified),.,.,-53.3*,-7.3%,-15.0%,.,-2.1%
COc1ccc(C(=O)NCc2nnc(SC)n2C2CCCCC2)cc1,1.7%[46.1 µM],-3.1%,-54.1*,-3.4%,-6.8%,3.4%,9.3%
COc1ccc2c(CC(=O)OCC(=O)Nc3cccc(C)c3)coc2c1,-1.6%,?,-56.3*,?,-3.7%,-18.6%,-0.4%
NC(=O)C1CCN(CC(=O)Nc2ccc3c(c2)OCCO3)CC1,3.6%,-14.3%,-63.2*,6.0%,-10.4%,-11.5%,-5.3%
CC1=CC(=O)[C@H]2C(C)(C)CCC[C@]2(C)[C@@]1(O)CO,-6.7%,-19.2%,-0.9,0.2%,-2.0%,-5.1%,.
Cc1ccc2c(CC(=O)OCC(=O)N(CC(C)C)c3c(N)n(Cc4ccccc4)c(=O)[nH]c3=O)coc2c1,-2.4%,-2.6%,-58.9*,-35.2%,-13.4%,13.4%,-0.9%
OCCNc1c2ccccc2nc2c(F)c(F)c(F)c(F)c12,-4.5%[46.1 µM],10.4%,-10.7,0.3%,-9.4%,-12.4%,.
CC(C)Cc1ccc(CN2C(C)C(=O)N(Cc3cn(Cc4ccco4)nn3)CCS2(=O)=O)cc1 (stereo unspecified),.,.,-64.5*,-18.4%,?,.,-4.5%
CCN(CC)CCOC(=O)C(c1ccccc1)c1ccccc1,-5.6%,12.8%,-0.9,-2.5%,-4.5%,-15.1%,.
O=C(Oc1ccc2c(c1)OCO2)c1cc2c(s1)CCC2,3.9%,?,-53.1*,?,-27.7%,-1.9%,-8.8%
COC(=O)C1CCN(C(=O)c2cc(-c3ccco3)nc3ccccc23)CC1,.,39.8µM*,-81.8*,50.1µM*,29.9µM*,-11.7%,-2.6%
O=C(Cc1ccc(Br)cc1)NC1CCCc2ccccc21 (stereo unspecified),1.4%,6.6%,2.1,-1.9%,0.0%,-3.9%,.
O=C(CCCn1c(=O)c2cccn2c2cccnc21)Nc1ccccc1Br,.,-4.6%,.,.,.,8.5%,.
Cc1ccn2c(=O)nc(SCC(=O)NCc3ccccc3Cl)nc2c1,1.2%,-7.0%,-58.8*,?,-11.0%,-4.9%,-4.1%
O=C(c1ccc(F)cc1)c1cc2ccc(O)cc2oc1=O,0.0%,-7.6%,-72.6*,-9.3%,-18.7%,4.0%,?
Cc1cccc(-c2cccc(-c3cc(=O)oc4cc5c(cc34)OCO5)c2)c1,.,.,.,.,.,3.1%,.
Cc1nn(-c2ccccc2)c2c1C(c1ccc(O)c(O)c1)N1C(=N2)C(Nc2ccccc2)=Nc2ccccc21 (stereo unspecified),-0.6%,0.2%,-5.4,-20.3%,-5.9%,0.1%,.
COc1ccc(N2CC(NC(=O)C3CCCC3)CC2=O)cc1OC (stereo unspecified),.,19.8%,.,.,.,-11.4%,.
COc1ccc(N2CCN(C(=O)c3ccc(C(C)(C)C)cc3)CC2)cc1,0.2%,3.4%,-0.4,-4.2%,-3.3%,8.6%,.
CS(=O)(=O)c1ccc([C@@H](O)[C@@H](COC(=O)CN)NC(=O)C(Cl)Cl)cc1,.,.,.,.,.,1.4%,.
Cc1ccc(S(=O)(=O)N(CC(=O)Nc2ccccc2C(=O)O)c2ccccc2C)cc1,1.1%,12.1%,-50.6*,-4.0%,-6.3%,-11.0%,0.0%
CCOC(=O)Cc1cc(=O)n2[nH]c(-c3ccccc3)c(-c3ccccc3)c2n1,-4.5%,-0.2%,-50.2*,?,-27.5%,-1.3%,3.2%
COc1ccc2c(CNCc3ccco3)c(C(=O)O)n(Cc3ccc(F)cc3Cl)c2c1,.,6.8%,.,.,.,2.0%,.
Cc1ccc(O)c2ncccc12,.,.,.,.,.,-7.8%,.

# Bioassay records from PubChem.
